Laboratory results published in PubChem BioAssay AID687001 (Broad Institute, 2013).
Measured potencies and affinities stand elsewhere.

These compounds were tested against Protein S100-A4 (Homo sapiens) (UniProt P26447) (assay: S100A4-myosin IIA binding inhibitor potency, dose response, biochemical, fluorescence polarization, cherry-picked hits (AID 687001;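 note: 0% = DMSO neutral control wells and -100% = TFP positive control wells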)). Settings: FP, S100A4/TAMRA-myosin IIA peptide binding; series mostly up to 11 µM; activity change, negative = inhibition: at the top concentration;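 active = signal-lowering compounds whose fitted half-maximal concentration is at or below twice the top tested dose in every run; inconclusive = runs disagree, flat 30 to 70% inhibition, or poor curve fit; inactive = the rest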.
Sequence of Protein S100-A4 (Homo sapiens) (P26447 whole entry, looked up): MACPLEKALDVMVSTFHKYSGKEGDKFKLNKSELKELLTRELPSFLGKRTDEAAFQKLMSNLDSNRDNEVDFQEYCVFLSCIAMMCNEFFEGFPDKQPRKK

Activity change, negative = inhibition, inactive:
CN1C(C(=O)Nc2ccc(OC(F)(F)F)cc2)=CC(c2ccco2)=NS1(=O)=O -0.849%
C[C@H]1CCCCO[C@H](CN(C)S(=O)(=O)c2ccc(F)cc2)[C@@H](C)CN([C@@H](C)CO)C(=O)c2cc(NS(=O)(=O)c3ccccc3)ccc2O1 25.8%
C#CCNCCS(=O)(=O)N(Cc1ccc(Br)cc1)[C@@H](CC(C)C)C(=O)O -1.51%
CN1c2ccc(C3=CCCCC3)cc2[C@@H]2[C@@H](CCN2C(=O)C2CC2)[C@H]1CO -0.905% [at 10 µM]
CCCNC(=O)N[C@H]1C=C[C@@H](CC(=O)N2CCN(C)CC2)O[C@@H]1CO 4.04%
COc1ccc(N2CC(C(=O)Nc3ccccc3N3CCCC3)CC2=O)c(OC)c1 (stereo not given) 3.1%
C[C@H](CO)N1C[C@H](C)[C@H](CN(C)Cc2ccncc2)Oc2c(NC(=O)C3CC3)cccc2C1=O 1.1%
COc1ccc(/C=C2/CCCc3ccccc3C2=O)cc1 -0.109%
C[C@H]1CN([C@@H](C)CO)C(=O)c2cc(NC(=O)NC3CCCCC3)ccc2O[C@@H]1CN(C)Cc1ccc(C(=O)O)cc1 -1.93%
Cc1cc(NC(=O)CCC(=O)N(Cc2ccco2)C2(C(=O)NC3CCCC3)CCC(C)CC2)no1 (stereo not given) -2.48%
CC(=O)Nc1ccc2nsnc2c1 -2.33%
O=C(O)c1ccc2c(c1)C(=O)N(c1cccc3ccccc13)C2=O -4.76%
COc1ccc2oc(C)c(C(=O)c3ccc(C)cc3)c2c1 -2.59%
CCOc1ccc(OCCC(=O)N(CC(=O)Nc2ccccc2C(F)(F)F)Cc2ccco2)cc1 2.4%
COc1cccc(NC(=O)N[C@@H]2C=C[C@@H](CC(=O)NCc3ccncn3)O[C@@H]2CO)c1 0.495%
C[C@H](CO)N1C[C@H](C)[C@@H](CN(C)S(=O)(=O)c2cccs2)OCCCC[C@H](C)Oc2ccc(NS(C)(=O)=O)cc2C1=O 3.15%
CC1(C(=O)Nc2cnc3ccccc3c2)CCN1Cc1cc2ccccc2o1 (stereo not given) 5.98%
COc1ccccc1S(=O)(=O)N[C@H]1CC[C@H](CC(=O)N2CCN(C)CC2)O[C@@H]1CO 4.28%
O=C(NCCN1CCOCC1)c1ccc(/C=C2\Sc3ccccc3N(Cc3ccccc3F)C2=O)cc1 -4.52%
C[C@@H]1CN([C@@H](C)CO)C(=O)c2cc(C#Cc3ccccc3)cnc2O[C@H]1CN(C)C(=O)c1ccccc1F 2.25%
COCc1cc(=O)[nH]c(SCC(=O)N2CCOCC2)n1 -5.53%
CO[C@H]1CC[C@H]2CCOc3c(C#N)cccc3C(=O)N(C)C[C@H](c3ccccc3)CC(=O)N(C)C[C@H]1O2 1.71%
CC1Sc2ccc(S(=O)(=O)N3CCC(C(=O)NCCc4ccccc4)CC3)cc2NC1=O (stereo not given) 4.52%
COC(=O)C(c1ccccc1)C(CC(=O)c1ccccc1)c1ccccc1 (stereo not given) -2.72%
CCCCn1cnc2c(SCc3ccc(Cl)cc3)nc(N)nc21 -4.13%
